# According to PubChem BioAssay (NCATS):
# Results filed as inconclusive are left out. A call without a number means that no potency is given here. Calls of active or inactive are those of the source. Unless noted, calls come from the whole dose curve; as a rule, active = well fitted curve in the direction sought with a large enough effect; inconclusive = small, poorly fitted or top-dose-only effect, or another doubt; inactive = no such curve, though single readings can be large; an effect the other way counts as inactive or inconclusive.
# Assays:
# [1] = biological target: Catechol O-methyltransferase (Homo sapiens) (UniProt P21964); assay: Confirmatory Screen for Target Class Profiling of Small Molecule Inhibitors of Methyltransferases (AID 1745852; calls by dose curve); conditions: MTase-Glo luminescence, SAH detection, recombinant enzyme; measured here: COMT max response; stronger effect = lower value
# Chain of Catechol O-methyltransferase (Homo sapiens) (P21964 whole entry, looked up): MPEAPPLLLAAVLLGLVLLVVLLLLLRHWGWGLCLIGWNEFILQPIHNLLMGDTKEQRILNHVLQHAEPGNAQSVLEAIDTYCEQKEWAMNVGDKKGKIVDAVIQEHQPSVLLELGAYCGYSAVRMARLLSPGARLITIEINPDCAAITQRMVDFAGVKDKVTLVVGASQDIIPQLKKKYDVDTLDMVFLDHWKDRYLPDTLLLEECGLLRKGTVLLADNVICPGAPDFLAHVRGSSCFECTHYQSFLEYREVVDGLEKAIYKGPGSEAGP
# [2] = biological target: Guanidinoacetate N-methyltransferase (Homo sapiens) (UniProt Q14353); assay: as above; conditions: activity change, negative = inhibition: at 57.3 µM (top of the series) unless noted
# [3] = biological target: Nicotinamide N-methyltransferase (Homo sapiens) (UniProt P40261); assay: as above; conditions: MTase-Glo luminescence, SAH detection, recombinant enzyme; measured here: NNMT max response; stronger effect = lower value
# Chain of Nicotinamide N-methyltransferase (Homo sapiens) (P40261 whole entry, looked up): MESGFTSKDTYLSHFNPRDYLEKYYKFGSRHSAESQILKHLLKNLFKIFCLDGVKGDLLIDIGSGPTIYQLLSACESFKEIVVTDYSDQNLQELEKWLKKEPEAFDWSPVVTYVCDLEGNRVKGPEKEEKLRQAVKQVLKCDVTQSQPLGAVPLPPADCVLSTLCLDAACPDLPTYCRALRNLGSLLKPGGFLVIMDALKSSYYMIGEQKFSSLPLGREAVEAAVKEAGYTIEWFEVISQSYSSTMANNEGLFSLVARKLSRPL
# [4] = biological target: Phenylethanolamine N-methyltransferase (Homo sapiens) (UniProt P11086); assay: as above; conditions: MTase-Glo luminescence, SAH detection, recombinant enzyme; measured here: PNMT max response; stronger effect = lower value
# Chain of Phenylethanolamine N-methyltransferase (Homo sapiens) (P11086 whole entry, looked up): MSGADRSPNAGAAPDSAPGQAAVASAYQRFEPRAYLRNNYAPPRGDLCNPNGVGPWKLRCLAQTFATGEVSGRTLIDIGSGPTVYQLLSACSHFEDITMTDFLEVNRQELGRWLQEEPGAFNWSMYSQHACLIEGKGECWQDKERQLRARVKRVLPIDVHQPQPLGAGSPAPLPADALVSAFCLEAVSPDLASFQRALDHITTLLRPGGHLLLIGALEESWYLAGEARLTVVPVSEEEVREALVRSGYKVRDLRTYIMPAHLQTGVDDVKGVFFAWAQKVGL
# [5] = biological target: DNA repair nuclease/redox regulator APEX1 (Homo sapiens) (UniProt P27695); assay: qHTS Validation Assay for Inhibitors of the Human Apurinic/apyrimidinic Endonuclease 1 (APE1) (AID 1705;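 note: TAMRA fluorescence gain over two minutes as APE1 cuts a quenched THF abasic duplex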)
# Chain of DNA repair nuclease/redox regulator APEX1 (Homo sapiens) (P27695 whole entry, looked up): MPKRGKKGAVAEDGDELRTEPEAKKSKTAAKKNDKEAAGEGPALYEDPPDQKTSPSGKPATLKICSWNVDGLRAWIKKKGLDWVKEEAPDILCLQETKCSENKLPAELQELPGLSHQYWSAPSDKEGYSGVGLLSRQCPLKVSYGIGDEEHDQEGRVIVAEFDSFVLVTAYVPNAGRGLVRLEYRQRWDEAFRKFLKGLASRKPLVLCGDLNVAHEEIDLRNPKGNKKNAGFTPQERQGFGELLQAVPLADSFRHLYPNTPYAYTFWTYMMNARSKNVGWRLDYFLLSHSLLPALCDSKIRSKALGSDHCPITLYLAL
# Procedure, shortened: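 Activity read as rising fluorescence (598 nm emission, 525 nm excitation) from incision of a TAMRA/BHQ-2 duplex carrying a THF abasic site (50 nM). Compound and enzyme sat 15 min at RT before substrate start; signal change between first and third 60-s reads.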
# [6] = Counterscreen for APE1 Inhibitors: Fluorescent Dye Displacement Validation Assay (AID 1707)
# Procedure, shortened: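 Reaction mixture of 250 nM Thiazole Orange and 50 nM double-stranded abasic-site DNA was dispensed, compounds were pin-transferred, and fluorescence was read at endpoint (480 nm ex, 540 nm em). Reduced fluorescence indicated dye displacement by DNA binding.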
# [7] = biological target: Endonuclease 4 (Escherichia coli (strain K12)) (UniProt P0A6C1); assay: Counterscreen for APE1 Inhibitors: qHTS Validation Assay for Inhibitors of Endonuclease IV (AID 1708)
# Procedure, shortened: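 Enzyme (2 nM) + compound, 15 min RT; add 50 nM TAMRA/BHQ-2 THF-site dsDNA; kinetic read ex525/em598, 3 reads/60 s; activity = read 3 − read 1. Buffer Tris pH 7.5, 50 mM NaCl, 2 mM MgCl2, DTT, Tween-20.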
# [8] = qHTS for differential inhibitors of proliferation of Plasmodium falciparum line GB4 (AID 1816); conditions: Potency: Plasmodium falciparum GB4 proliferation inhibition;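 note: parasite growth measured after 72 h incubation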; note: potency is the fitted concentration of half-maximal effect
# [9] = qHTS for differential inhibitors of proliferation of Plasmodium falciparum line 3D7 (AID 1876); note: potency is the fitted concentration of half-maximal effect
# [10] = qHTS for differential inhibitors of proliferation of Plasmodium falciparum line D10 (AID 1877);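 note: parasites grown with compound for 72 h before DNA staining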; note: potency is the fitted concentration of half-maximal effect
# [11] = qHTS for differential inhibitors of proliferation of Plasmodium falciparum line Dd2 (AID 1882); conditions: Potency: Plasmodium falciparum Dd2 proliferation inhibition; note: nearly all actives have a fitted effect of over 65% in size; note: potency is the fitted concentration of half-maximal effect
# Procedure, shortened: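 SYBR Green DNA fluorescence (ex 485, em 535 nm) after overnight lysis quantifies parasite growth; compound exposure lasted 72 h at 37 C on infected red cells at 2.5% hematocrit, 0.3% parasitemia (final). Artemisinin 0.29 uM and vehicle wells define normalization.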
# [12] = qHTS for differential inhibitors of proliferation of Plasmodium falciparum line HB3 (AID 1886); conditions: Potency: Plasmodium falciparum HB3 proliferation inhibition;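 note: parasites grown with compound for 72 h before SYBR Green readout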; note: potency is the fitted concentration of half-maximal effect
# [13] = biological target: Ferritin light chain (Equus caballus) (UniProt P02791); assay: qHTS Validation Assay for Identification of Novel General Anesthetics (AID 2323)
# Chain of Ferritin light chain (Equus caballus) (P02791 2-175 limits assumed): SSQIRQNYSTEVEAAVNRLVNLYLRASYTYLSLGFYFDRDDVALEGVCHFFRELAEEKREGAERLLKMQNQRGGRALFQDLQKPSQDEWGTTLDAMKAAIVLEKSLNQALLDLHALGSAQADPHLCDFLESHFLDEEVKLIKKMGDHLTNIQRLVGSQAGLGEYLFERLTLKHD
# Procedure, shortened: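 Competitive displacement of the profluorescent anesthetic 1-AMA (50% saturated, PBS) from 10 uM apoferritin, 10 min, room temperature. Activity is normalized 380/535 nm fluorescence; concentration-response fitted with a four-parameter Hill equation.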
# [14] = biological target: ATP-dependent DNA helicase Q1 (Homo sapiens) (UniProt P46063); assay: qHTS Validation Assay for Inhibitors of RecQ-Like Dna Helicase 1 (RECQ1) (AID 2353)
# Chain of ATP-dependent DNA helicase Q1 (Homo sapiens) (P46063 whole entry, looked up): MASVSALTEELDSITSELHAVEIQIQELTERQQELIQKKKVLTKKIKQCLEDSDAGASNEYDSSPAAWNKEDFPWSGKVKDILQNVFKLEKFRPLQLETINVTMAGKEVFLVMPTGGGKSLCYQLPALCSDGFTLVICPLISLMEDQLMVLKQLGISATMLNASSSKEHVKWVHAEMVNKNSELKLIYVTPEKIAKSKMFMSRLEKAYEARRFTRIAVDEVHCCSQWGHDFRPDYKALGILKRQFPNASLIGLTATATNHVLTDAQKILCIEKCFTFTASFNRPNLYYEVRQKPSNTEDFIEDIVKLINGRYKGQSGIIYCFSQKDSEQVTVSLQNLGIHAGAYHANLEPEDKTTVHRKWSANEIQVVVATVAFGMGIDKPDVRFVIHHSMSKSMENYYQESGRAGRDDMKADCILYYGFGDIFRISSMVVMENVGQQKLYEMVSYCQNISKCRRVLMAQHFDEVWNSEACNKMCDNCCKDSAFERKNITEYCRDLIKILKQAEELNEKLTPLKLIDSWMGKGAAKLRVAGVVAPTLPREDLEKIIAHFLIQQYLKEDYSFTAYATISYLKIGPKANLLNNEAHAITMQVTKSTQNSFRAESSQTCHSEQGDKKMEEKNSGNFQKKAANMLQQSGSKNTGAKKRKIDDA
# Procedure, shortened: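 RECQ1T1 50 nM; forked duplex (20 bp + 30-nt ss tails) 200 nM, ATP 2 mM final; pH 8.0, 2 mM MgCl2, 2.5 ug/ml poly(dI-dC); 15 min compound preincubation; discontinuous kinetic read over 2 h at RT.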
# [15] = Quantitative high throughput screen for delayed death inhibitors of the malarial parasite plastid, 96 hour incubation (AID 488745); note: nearly all actives have a fitted effect of over 70% in size; note: potency is the fitted concentration of half-maximal effect;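 for activity change, negative = inhibition: luciferase-expressing P. falciparum in erythrocytes at 2% hematocrit and 0.1% parasitemia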
# Procedure, shortened: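 Readout is firefly luciferase luminescence from an integrated reporter in P. falciparum; lower signal marks inhibited growth. Cultures at 2% hematocrit and 0.1% parasitemia were treated with compound across two generations (96 h, 37 C, 5% CO2).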
# [16] = Quantitative high throughput screen for delayed death inhibitors of the malarial parasite plastid, 48 hour incubation (AID 488752); note: nearly all actives have a fitted effect of over 65% in size; note: potency is the fitted concentration of half-maximal effect
# Procedure, shortened: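 First, compound was pinned into RPMI 1640 medium containing 0.5% Albumax. Next, reporter-parasite-infected erythrocytes were added to 2% hematocrit and 0.1% parasitemia. After 48 h at 37 C under 5% CO2, luciferase detection reagent was added and luminescence read.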
# [17] = biological target: M-phase phosphoprotein 8 (Homo sapiens) (UniProt Q99549); assay: qHTS Validation Assay for Inhibitors for MPP8 Chromodomain Interactions with Methylated Histone Tails (AID 488949); note: nearly all actives have a fitted effect of over 55% in size; note: potency is the fitted concentration of half-maximal effect;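 for activity change, negative = inhibition: AlphaScreen signal from MPP8 chromodomain bound to biotinylated H3K9me3 peptide; top concentration of the series differs between compounds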
# Chain of M-phase phosphoprotein 8 (Homo sapiens) (Q99549 whole entry, looked up): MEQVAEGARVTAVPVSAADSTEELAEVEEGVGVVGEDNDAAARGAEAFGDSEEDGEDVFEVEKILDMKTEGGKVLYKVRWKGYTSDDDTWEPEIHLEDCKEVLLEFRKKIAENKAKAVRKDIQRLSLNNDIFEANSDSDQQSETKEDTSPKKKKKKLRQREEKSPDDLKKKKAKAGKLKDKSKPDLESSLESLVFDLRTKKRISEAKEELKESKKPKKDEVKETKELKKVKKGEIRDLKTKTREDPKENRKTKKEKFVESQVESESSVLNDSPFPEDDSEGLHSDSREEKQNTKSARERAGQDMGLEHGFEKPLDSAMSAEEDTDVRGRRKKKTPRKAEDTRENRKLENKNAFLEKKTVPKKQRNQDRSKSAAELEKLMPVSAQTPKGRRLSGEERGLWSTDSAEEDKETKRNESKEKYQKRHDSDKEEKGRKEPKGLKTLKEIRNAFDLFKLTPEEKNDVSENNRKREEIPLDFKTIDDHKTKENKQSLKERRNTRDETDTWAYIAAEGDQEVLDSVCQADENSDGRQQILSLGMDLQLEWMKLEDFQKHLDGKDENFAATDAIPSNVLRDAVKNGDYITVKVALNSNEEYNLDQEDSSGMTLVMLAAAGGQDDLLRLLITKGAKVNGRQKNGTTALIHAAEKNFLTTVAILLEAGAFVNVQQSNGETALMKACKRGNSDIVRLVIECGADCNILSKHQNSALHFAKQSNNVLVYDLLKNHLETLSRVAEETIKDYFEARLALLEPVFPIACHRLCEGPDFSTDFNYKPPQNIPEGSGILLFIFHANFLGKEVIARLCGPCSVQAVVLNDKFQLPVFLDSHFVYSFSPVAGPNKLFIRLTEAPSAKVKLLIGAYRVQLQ
# Procedure, shortened: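 AlphaScreen proximity signal from streptavidin donor and Ni-chelate acceptor beads (10 ug/mL each) reported binding of MPP8 to trimethyl-K9 H3(1-18) peptide, both at 50 nM. The complex formed 30 min before a 30 min compound exposure at room temperature, in PBS pH 7.4.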
# [18] = biological target: Thyrotropin receptor (Homo sapiens) (UniProt P16473); assay: qHTS Assay for Antagonists of the Thyroid Stimulating Hormone Receptor (AID 488980)
# Chain of Thyrotropin receptor (Homo sapiens) (P16473 whole entry, looked up): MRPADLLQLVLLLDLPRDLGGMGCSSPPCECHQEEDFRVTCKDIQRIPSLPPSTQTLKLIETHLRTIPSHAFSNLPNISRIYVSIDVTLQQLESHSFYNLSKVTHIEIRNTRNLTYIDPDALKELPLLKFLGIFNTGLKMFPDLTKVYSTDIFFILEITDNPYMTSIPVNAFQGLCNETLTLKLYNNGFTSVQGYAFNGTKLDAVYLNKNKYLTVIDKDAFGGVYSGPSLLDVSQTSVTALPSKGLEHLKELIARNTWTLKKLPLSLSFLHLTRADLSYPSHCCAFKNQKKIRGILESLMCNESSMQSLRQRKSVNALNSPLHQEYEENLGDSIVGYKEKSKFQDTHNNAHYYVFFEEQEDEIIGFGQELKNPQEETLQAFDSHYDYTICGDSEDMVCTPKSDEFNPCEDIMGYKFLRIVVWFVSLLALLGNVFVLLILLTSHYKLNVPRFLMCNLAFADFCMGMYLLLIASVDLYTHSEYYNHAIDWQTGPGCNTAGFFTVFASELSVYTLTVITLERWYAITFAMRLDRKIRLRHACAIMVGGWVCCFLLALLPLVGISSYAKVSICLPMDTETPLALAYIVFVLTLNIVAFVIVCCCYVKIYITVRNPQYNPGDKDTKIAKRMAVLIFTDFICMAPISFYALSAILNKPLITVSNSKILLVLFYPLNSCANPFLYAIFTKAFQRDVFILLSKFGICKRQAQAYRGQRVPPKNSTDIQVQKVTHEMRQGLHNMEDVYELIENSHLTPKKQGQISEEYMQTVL
# Procedure, shortened: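 Inhibition of cAMP raised by EC80 TSH (4 nM final) was read by HTRF, with lysate cAMP competing against cAMP-d2 for cryptate antibody after 30 min at room temperature. The cells were transfected HEK293 held in phosphodiesterase inhibitor RO 20-1724 at 70 uM.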
# [19] = biological target: Thyrotropin-releasing hormone receptor (Homo sapiens) (UniProt P34981); assay: qHTS for Small Molecule Agonists and Allosteric Enhancers of Human TRH Receptor: Validation Screen for Agonists (AID 493127;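 active = calcium activation more than 3 SD above the typical response in the agonist read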;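 note: intracellular calcium rise by fluo-8 fluorescence before TRH EC20 addition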); conditions: TRH receptor agonist cell assay; at 2 µM; stronger effect = higher value
# Chain of Thyrotropin-releasing hormone receptor (Homo sapiens) (P34981 whole entry, looked up): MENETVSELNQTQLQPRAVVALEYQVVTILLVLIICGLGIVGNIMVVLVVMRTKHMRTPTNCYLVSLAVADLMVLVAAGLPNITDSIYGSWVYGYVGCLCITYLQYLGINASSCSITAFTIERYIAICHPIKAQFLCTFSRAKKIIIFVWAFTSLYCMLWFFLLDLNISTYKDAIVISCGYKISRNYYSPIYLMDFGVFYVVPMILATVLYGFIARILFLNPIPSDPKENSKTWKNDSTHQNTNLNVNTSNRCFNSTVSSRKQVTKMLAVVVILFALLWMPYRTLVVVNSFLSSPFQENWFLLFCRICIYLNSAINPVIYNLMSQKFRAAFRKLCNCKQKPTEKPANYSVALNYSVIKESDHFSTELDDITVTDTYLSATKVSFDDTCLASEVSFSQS
# Procedure, shortened: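 Compounds are added by online pintool to dye-loaded TRHR cells while fluorescence is recorded every second. A rise in calcium signal during the agonist read marks activation; a later 10 nM TRH addition (EC20) serves the separate enhancer mode.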
# [20] = biological target: Galactokinase (Homo sapiens) (UniProt P51570); assay: qHTS Validation Assay for Inhibitors of Human Galactokinase (GALK) (AID 493189)
# Chain of Galactokinase (Homo sapiens) (P51570 whole entry, looked up): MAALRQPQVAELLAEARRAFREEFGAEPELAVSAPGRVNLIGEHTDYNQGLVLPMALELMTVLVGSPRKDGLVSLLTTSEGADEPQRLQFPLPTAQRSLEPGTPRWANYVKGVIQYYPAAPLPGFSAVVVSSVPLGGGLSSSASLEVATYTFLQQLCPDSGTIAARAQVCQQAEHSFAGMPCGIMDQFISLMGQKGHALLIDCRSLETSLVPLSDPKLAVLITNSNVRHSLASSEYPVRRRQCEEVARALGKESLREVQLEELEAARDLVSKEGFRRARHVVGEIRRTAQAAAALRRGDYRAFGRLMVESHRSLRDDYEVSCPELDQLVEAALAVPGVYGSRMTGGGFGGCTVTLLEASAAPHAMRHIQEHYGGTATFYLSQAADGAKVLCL
# Procedure, shortened: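 Inhibition was measured as remaining ATP, detected by luciferase luminescence after a 1 h room-temperature reaction. Final conditions: 5 nM GALK, 100 uM galactose, 35 uM ATP, pH 8.0 HEPES buffer.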
# [21] = Validation screen for small molecules that induce DNA re-replication in SW480 colon adenocarcinoma cells (AID 504364)
# Procedure, shortened: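 Image-based qHTS: compounds were incubated with SW480 cells for 48 hr, nuclei stained with Hoechst, and per-nucleus fluorescence intensity scanned to flag cells with excess DNA content.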
# [22] = qHTS for differential inhibitors of proliferation of Plasmodium falciparum line W2 (AID 1883); conditions: Potency: Plasmodium falciparum W2 proliferation inhibition;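 note: potency is the fitted concentration of half-maximal effect; parasites grown with compound for 72 h before lysis and staining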
# [23] = qHTS Assay for Modulators of Human Peripheral Myelin Protein 22 (PMP22) Expression/Activity (AID 1967; active = well fitted curve in the direction sought with a large enough effect in the signal ratio; the % refers to the signal ratio)
# Procedure, shortened: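 Readout is the corrected green/red luminescence ratio after 24 h compound exposure, normalised to untreated cells (0%). Engineered MSC80 mouse Schwann cells express green luciferase from the mouse Pmp22 promoter and red luciferase from EF-alpha as internal control.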
# [24] = Validation screen for small molecules that induce DNA re-replication in MCF 10A normal breast cells (AID 463097); note: nearly all actives have a fitted effect of over 60% in size; note: potency is the fitted concentration of half-maximal effect
# Procedure, shortened: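 Read-out is Hoechst total nuclear intensity by fluorescence scanning imager, flagging increased high-DNA-content nuclei. Compounds were incubated with MCF 10A cells for 48 hr (37 C, 5% CO2) before 40 min staining.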
# [25] = qHTS for differential inhibitors of proliferation of Plasmodium falciparum line 7G8 (AID 1815);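 note: potency is the fitted concentration of half-maximal effect; parasite growth measured after three days of incubation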
# [26] = biological target: Transient receptor potential cation channel subfamily V member 1 (Homo sapiens) (UniProt Q8NER1); assay: HTS Assay for Compounds that Act as Enhancers of the Vanilloid Receptor 1 (AID 488979)
# Procedure, shortened: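 TRPV1-expressing cells loaded with Fluo-8 calcium dye; compounds added and calcium influx read kinetically for 3 min (agonist phase), then capsaicin at EC20 added and read 2 min more for enhancement. Fluorescence ex 480/em 520 nm.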
structure (smiles),measurement,setting,value
COc1ccc(-c2cc(-c3cnn(C)c3)cn3cncc23)cn1,activity,[1],-23.7%
same,"activity change, negative = inhibition",[2],-6.32% [at 85.7 µM]
same,activity,[3],-36.8%
same,activity,[4],-7.46%
Cn1cc(-c2cc3c(ccn3Cc3ccncc3)c(N3CCOCC3)n2)cn1,activity,[1],-2.2%
same,"activity change, negative = inhibition",[2],-2.92% [at 85.7 µM]
same,activity,[3],-4.04%
same,activity,[4],-7.43%
CC[C@H](C)C(=O)O[C@H]1CCC=C2C=C[C@H](C)[C@H](CC[C@@H]3C[C@H](O)CC(=O)O3)C21 (stereo partly drawn),Potency,[5],inactive
same,outcome,[6],inactive
same,Potency,[7],inactive
same,Potency,[8],inactive
same,Potency,[9],inactive
same,Potency,[10],inactive
same,Potency,[11],inactive
same,Potency,[12],inactive
same,outcome,[13],inactive
same,outcome,[14],inactive
same,Potency,[15],inactive
same,Potency,[16],inactive
same,Potency,[17],inactive
same,outcome,[18],inactive
same,activation,[19],-5% (inactive)
same,outcome,[20],inactive
same,Potency,[21],inactive
C[C@]12C[C@H](O)C3[C@@H](CCC4=CC(=O)CC[C@@]43C)[C@@H]1CC[C@@H]2C(=O)CO (stereo partly drawn),Potency,[5],inactive
same,outcome,[6],inactive
same,Potency,[7],inactive
same,Potency,[11],inactive
same,Potency,[22],11.2 µM (active)
same,Potency,[12],inactive
same,outcome,[23],inactive
same,outcome,[14],inactive
same,Potency,[24],inactive
same,Potency,[16],inactive
same,Potency,[17],inactive
same,outcome,[18],inactive
same,outcome,[20],inactive
same,Potency,[21],inactive
Cc1c(C)c2c(c(C)c1O)CCC(C)(CN1CCN(c3cc(N4CCCC4)nc(N4CCCC4)n3)CC1)O2 (stereo not drawn),Potency,[5],inactive
same,outcome,[6],inactive
same,Potency,[25],0.562 µM (active)
same,Potency,[8],0.501 µM (active)
same,Potency,[9],0.891 µM (active)
same,Potency,[10],0.501 µM (active)
same,Potency,[11],1.26 µM (active)
same,Potency,[22],0.355 µM (active)
same,Potency,[12],0.891 µM (active)
same,outcome,[13],inactive
same,outcome,[14],inactive
same,Potency,[24],4.47 µM (active)
same,Potency,[15],1.65 µM (active)
same,Potency,[16],1.85 µM (active)
same,Potency,[17],11.2 µM (active)
same,outcome,[26],inactive
same,outcome,[18],inactive
same,activation,[19],-7.62% (inactive)
same,outcome,[20],inactive
